The text below walks through data of PubChem BioAssay (NCI).

Test systems include NCI-H23 lung; NCI-H226 lung; NCI-H322M lung; HOP-62 NSCLC; NCI-H460 lung; HOP-92 NSCLC; NCI-H522 lung; A549/ATCC NSCLC; 786-0 renal; COLO 205 colon.
What all share (experiment): NCI-60 one-dose screen, 48 h (100 = growth as untreated, 0 = no growth, -100 = all killed)
What all share (conditions): 10 µM unless noted

SMILES strings stand for the structures. About 83,000 compounds went through this panel and 20% of them were active in at least one assay; those are over-represented in the sample as a whole.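 Cell lines were cultured in 96-well plates, exposed to a single compound concentration, and assessed for percent growth 48 hours later.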 Values without a mark were called inactive. Active and inactive are the calls of the source. The calls were made as follows: active = growth percent below 10; inactive = the rest.

Take `CCN1C(=O)N(CC)C2Nn3c(s/c(=C4\C(=O)N(CCC(C)C)c5ccccc54)c3=O)=NC21` (stereo not given): the growth is 87.8% in the assay on NCI-H23 lung; 83.9% with NCI-H226 lung; 92.4% in the assay with NCI-H322M lung; 89.2% in the assay on HOP-62 NSCLC; 106% with NCI-H460 lung; 73.2% in the assay with HOP-92 NSCLC. The growth with NCI-H522 lung is 50.4%; in the assay on A549/ATCC NSCLC it was 90%; in the assay with 786-0 renal it was 57.1%; in the assay with COLO 205 colon it was 73.2%.

Regarding `Cc1cccc2c3c(sc12)C(c1ccc(F)cc1)C(C#N)=C(N)O3` (stereo not given), the growth in the assay on NCI-H23 lung is 21.3%; in the assay with NCI-H226 lung, 26.1%; with NCI-H322M lung, 46.4%; with HOP-62 NSCLC it was 33.2%; in the assay on NCI-H460 lung, 3.07% (active); in the assay with HOP-92 NSCLC, 68.4%. Moreover, the growth in the assay with NCI-H522 lung was 13.6%; in the assay with A549/ATCC NSCLC it was 22.1%; in the assay with 786-0 renal, 16.7%; in the assay on COLO 205 colon it was -37.3% (active).

Turning to `CCc1cccc2c1S/C(=C/c1ccc(OC)cc1)C2=O`, the growth in the assay on NCI-H23 lung was 50.1%; in the assay on NCI-H226 lung, 85.7%; with NCI-H322M lung, 86.7%; in the assay on HOP-62 NSCLC it was 45.4%; in the assay on NCI-H460 lung, 56%; with HOP-92 NSCLC, 72.2%. In addition, the growth with NCI-H522 lung was 42.7%; with A549/ATCC NSCLC, 89%; with 786-0 renal, 63.6%; in the assay with COLO 205 colon, 105%.

Turning to `CCCCOc1nc2ccc(OC)cc2cc1-c1cc(-c2ccc(Cl)cc2)nc(-c2ccc(Cl)cc2)c1`, the growth in the assay on NCI-H23 lung is 102%; in the assay on NCI-H226 lung, 103%; in the assay with NCI-H322M lung, 99.7%; with HOP-62 NSCLC, 110%; with NCI-H460 lung, 107%; in the assay with HOP-92 NSCLC, 97.6%. The growth with NCI-H522 lung was 98.7%; in the assay with A549/ATCC NSCLC, 99.3%; in the assay with 786-0 renal, 112%; with COLO 205 colon it was 112%.

As for `COc1cccc2c(=O)c3c(sc12)c(NCCCN)nc1ccccc13`, the growth in the assay with NCI-H23 lung is 59.7%; in the assay with NCI-H226 lung, 63.4%; in the assay with NCI-H322M lung, 64.4%; in the assay on HOP-62 NSCLC, 53.2%; with NCI-H460 lung it was -30.1% (active); in the assay on HOP-92 NSCLC, 45.7%. The growth with NCI-H522 lung is 56.5%; in the assay on A549/ATCC NSCLC it was 36.3%; with 786-0 renal, 68.2%; in the assay with COLO 205 colon, -24.6% (active).

As to `CCCCCCCCCCCCCCCCCCOc1ccc(CC(=O)OCC[N+](C)(C)C)cc1`, the growth with NCI-H23 lung is 93.3%; in the assay with NCI-H226 lung, 95.1%; in the assay with NCI-H322M lung it was 103%; with HOP-62 NSCLC it was 108%; in the assay on NCI-H460 lung, 100%; with HOP-92 NSCLC, 103%. Moreover, the growth in the assay on NCI-H522 lung is 95.7%; in the assay with A549/ATCC NSCLC, 94.6%; in the assay with 786-0 renal, 93%; in the assay with COLO 205 colon, 115%.

On to `Cc1oc2nc[nH]c(=O)c2c1C(=O)/C=C/c1ccc(Br)cc1`, for which the growth in the assay with NCI-H23 lung is -11.2% (active); in the assay with NCI-H226 lung, -8.79% (active); with NCI-H322M lung, 2.39% (active); in the assay on HOP-62 NSCLC, 12.1%; in the assay with NCI-H460 lung it was 3.92% (active); in the assay on HOP-92 NSCLC it was -10.7% (active). The growth in the assay with NCI-H522 lung was 13.9%; in the assay with A549/ATCC NSCLC, 9.19% (active); with 786-0 renal it was 11.5%; with COLO 205 colon, 3.83% (active).

For `COc1cc(Nc2nc(NCCN)nc3cc[nH]c(=O)c23)cc(OC)c1`, the growth is 65.1% with NCI-H23 lung; 93.7% with NCI-H226 lung; 83% with NCI-H322M lung; 97.8% with HOP-62 NSCLC; 96.9% with NCI-H460 lung; 59.5% with HOP-92 NSCLC. The growth was 72.9% in the assay on NCI-H522 lung, 90.5% with A549/ATCC NSCLC, 86.9% with 786-0 renal and 55.3% with COLO 205 colon.

Regarding `N#CC1=C(N)Oc2c(sc3c(Br)cccc23)C1c1ccc([N+](=O)[O-])cc1` (stereo not given), the growth was 11.7% with NCI-H23 lung; 58.9% in the assay with NCI-H226 lung; 40.6% with NCI-H322M lung; 26.6% with HOP-62 NSCLC; -7.51% (active) with NCI-H460 lung; -7.19% (active) with HOP-92 NSCLC. Further, the growth in the assay on NCI-H522 lung was -6.47% (active); with A549/ATCC NSCLC it was 24.7%; in the assay with 786-0 renal, 10.2%; with COLO 205 colon it was -49.7% (active).

In the case of `CN(C)CCNc1nc2ccccc2c2c(=O)c3cc(F)ccc3sc12`, the growth in the assay with NCI-H23 lung was 58.6%; in the assay on NCI-H226 lung, 83.3%; with NCI-H322M lung it was 53%; with HOP-62 NSCLC, 51.9%; in the assay on NCI-H460 lung it was -5.59% (active); in the assay with HOP-92 NSCLC, 10%. For the same compound, the growth in the assay with NCI-H522 lung was 37.8%; in the assay on A549/ATCC NSCLC, 38.9%; in the assay with 786-0 renal, 54.1%; with COLO 205 colon, -39.6% (active).

Turning to `COC(=O)/C=C1\S/C(=N\Nc2ccc([N+](=O)[O-])cc2[N+](=O)[O-])N(C2CCCCC2)C1=O`, the growth was 60% with NCI-H23 lung; 80.7% with NCI-H226 lung; 99.3% in the assay on NCI-H322M lung; 86.8% with HOP-62 NSCLC; 35.1% in the assay on NCI-H460 lung; 8.36% (active) in the assay on HOP-92 NSCLC. The growth in the assay with NCI-H522 lung is 43.6%; with A549/ATCC NSCLC, 87.6%; in the assay on 786-0 renal it was 61.1%; in the assay on COLO 205 colon, 42.5%.

As for `Cc1ccc(C2CC(c3ccc(Nc4ccnc5cc(Cl)ccc45)cc3)=NN2C=O)cc1` (stereo not given), the growth in the assay on NCI-H23 lung was 60.3%; in the assay on NCI-H226 lung it was 85.1%; in the assay on NCI-H322M lung, 87.8%; in the assay with HOP-62 NSCLC, 72.5%; with NCI-H460 lung it was 69.8%; in the assay with HOP-92 NSCLC, 61.5%. For the same compound, the growth with NCI-H522 lung was 50.1%; in the assay with A549/ATCC NSCLC, 50.2%; with 786-0 renal, 64%; in the assay on COLO 205 colon, 64.9%.

For `Cc1ccc(C(=O)N/N=C/c2cccc(Oc3ccccc3)c2)cn1`, the growth was 70.7% in the assay with NCI-H23 lung; 66.9% in the assay on NCI-H226 lung; 82.3% in the assay with NCI-H322M lung; 71.6% with HOP-62 NSCLC; 33.3% with NCI-H460 lung; 71.6% in the assay with HOP-92 NSCLC. Further, the growth in the assay on NCI-H522 lung was 31.5%; in the assay on A549/ATCC NSCLC, 54.1%; in the assay with 786-0 renal, 18.3%; in the assay with COLO 205 colon, 65.2%.
